{
  "source": "paper PMC8384837",
  "about": "“Expanding the binding specificity for RNA recognition by a PUF domain”",
  "experiment_in_all_cases": "yeast three-hybrid, YBZ-1, SC-Leu-His + 0.5 mM 3-AT, 4 days",
  "settings_in_all_cases": "tags: N-Gal4 AD-HA kept; label: inside an RPR1-promoter hybrid RNA with tandem MS2 sites; ssRNA",
  "key": {"PUM1 PUF domain R7-KGV": {"target": "PUM1 PUF domain R7-KGV (Homo sapiens, UniProt Q14671 828-1176, S1079K;N1080G;E1083V)", "sequence (Q14671 828-1176 S1079K/N1080G/E1083V)": "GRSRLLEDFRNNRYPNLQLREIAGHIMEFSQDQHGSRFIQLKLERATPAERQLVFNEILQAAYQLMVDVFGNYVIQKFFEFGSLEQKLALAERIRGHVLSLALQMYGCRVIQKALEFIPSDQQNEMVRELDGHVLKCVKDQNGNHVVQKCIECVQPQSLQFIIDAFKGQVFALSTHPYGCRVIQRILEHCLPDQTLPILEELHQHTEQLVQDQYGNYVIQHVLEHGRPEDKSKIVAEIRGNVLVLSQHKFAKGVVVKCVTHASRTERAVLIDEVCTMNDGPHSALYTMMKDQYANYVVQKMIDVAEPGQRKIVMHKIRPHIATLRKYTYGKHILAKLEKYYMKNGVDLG", "procedure,_shortened": "(§1)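 The interaction score is the log change in variant frequency from input to selection. Scores were computed in log2 with a pseudocount of 1 for absent variants, using Illumina sequencing of PCR-amplified repeat regions. The input came from four days on SC-Leu and the selection from four days on SC-Leu-His + 0.5 mM 3-AT. The cells were strain YBZ-1 (LexA–MS2 coat fusion, HIS3 reporter) co-expressing Pumilio-1 PUF domain libraries and matching RNA elements from a centromeric plasmid.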"}, "PUM1 PUF domain R8-HHP": {"target": "PUM1 PUF domain R8-HHP (Homo sapiens, UniProt Q14671 828-1176, N1122H;Y1123H;Q1126P)", "sequence (Q14671 828-1176 N1122H/Y1123H/Q1126P)": "as the sequence (Q14671 828-1176 S1079K/N1080G/E1083V) above, with K252S, G253N, V256E, N295H, Y296H, Q299P counted along it", "procedure,_shortened": "as §1"}, "PUM1 PUF domain R5-RRN": {"target": "PUM1 PUF domain R5-RRN (Homo sapiens, UniProt Q14671 828-1176, C1007R;Q1011N)", "sequence (Q14671 828-1176 C1007R/Q1011N)": "as the sequence (Q14671 828-1176 S1079K/N1080G/E1083V) above, with C180R, Q184N, K252S, G253N, V256E counted along it", "procedure,_shortened": "as §1"}, "PUM1 PUF domain R5-RFN": {"target": "PUM1 PUF domain R5-RFN (Homo sapiens, UniProt Q14671 828-1176, C1007R;R1008F;Q1011N)", "sequence (Q14671 828-1176 C1007R/R1008F/Q1011N)": "as the sequence (Q14671 828-1176 S1079K/N1080G/E1083V) above, with C180R, R181F, Q184N, K252S, G253N, V256E counted along it", "procedure,_shortened": "as §1"}, "PUM1 PUF domain R5-GWY": {"target": "PUM1 PUF domain R5-GWY (Homo sapiens, UniProt Q14671 828-1176, C1007G;R1008W;Q1011Y)", "sequence (Q14671 828-1176 C1007G/R1008W/Q1011Y)": "as the sequence (Q14671 828-1176 S1079K/N1080G/E1083V) above, with C180G, R181W, Q184Y, K252S, G253N, V256E counted along it", "procedure,_shortened": "as §1"}, "PUM1 PUF domain R1-RKM": {"target": "PUM1 PUF domain R1-RKM (Homo sapiens, UniProt Q14671 828-1176, S863R;R864K;Q867M)", "sequence (Q14671 828-1176 S863R/R864K/Q867M)": "as the sequence (Q14671 828-1176 S1079K/N1080G/E1083V) above, with S36R, R37K, Q40M, K252S, G253N, V256E counted along it", "procedure,_shortened": "as §1"}, "PUM1 PUF domain R1-NYV": {"target": "PUM1 PUF domain R1-NYV (Homo sapiens, UniProt Q14671 828-1176, S863N;R864Y;Q867V)", "sequence (Q14671 828-1176 S863N/R864Y/Q867V)": "as the sequence (Q14671 828-1176 S1079K/N1080G/E1083V) above, with S36N, R37Y, Q40V, K252S, G253N, V256E counted along it", "procedure,_shortened": "as §1"}, "PUM1 PUF domain R5-ARR": {"target": "PUM1 PUF domain R5-ARR (Homo sapiens, UniProt Q14671 828-1176, C1007A;Q1011R)", "sequence (Q14671 828-1176 C1007A/Q1011R)": "as the sequence (Q14671 828-1176 S1079K/N1080G/E1083V) above, with C180A, Q184R, K252S, G253N, V256E counted along it", "procedure,_shortened": "as §1"}, "PUM1 PUF domain R4-SMT": {"target": "PUM1 PUF domain R4-SMT (Homo sapiens, UniProt Q14671 828-1176, N971S;H972M;Q975T)", "sequence (Q14671 828-1176 N971S/H972M/Q975T)": "as the sequence (Q14671 828-1176 S1079K/N1080G/E1083V) above, with N144S, H145M, Q148T, K252S, G253N, V256E counted along it", "procedure,_shortened": "as §1"}, "PUM1 PUF domain R4-EHT": {"target": "PUM1 PUF domain R4-EHT (Homo sapiens, UniProt Q14671 828-1176, N971E;Q975T)", "sequence (Q14671 828-1176 N971E/Q975T)": "as the sequence (Q14671 828-1176 S1079K/N1080G/E1083V) above, with N144E, Q148T, K252S, G253N, V256E counted along it", "procedure,_shortened": "as §1"}, "PUM1 PUF domain R8-PFK": {"target": "PUM1 PUF domain R8-PFK (Homo sapiens, UniProt Q14671 828-1176, N1122P;Y1123F;Q1126K)", "sequence (Q14671 828-1176 N1122P/Y1123F/Q1126K)": "as the sequence (Q14671 828-1176 S1079K/N1080G/E1083V) above, with K252S, G253N, V256E, N295P, Y296F, Q299K counted along it", "procedure,_shortened": "as §1"}, "PUM1 PUF domain R8-WFR": {"target": "PUM1 PUF domain R8-WFR (Homo sapiens, UniProt Q14671 828-1176, N1122W;Y1123F;Q1126R)", "sequence (Q14671 828-1176 N1122W/Y1123F/Q1126R)": "as the sequence (Q14671 828-1176 S1079K/N1080G/E1083V) above, with K252S, G253N, V256E, N295W, Y296F, Q299R counted along it", "procedure,_shortened": "as §1"}, "PUM1 PUF domain R3-TCE": {"target": "PUM1 PUF domain R3-TCE (Homo sapiens, UniProt Q14671 828-1176, C935T;R936C;Q939E)", "sequence (Q14671 828-1176 C935T/R936C/Q939E)": "as the sequence (Q14671 828-1176 S1079K/N1080G/E1083V) above, with C108T, R109C, Q112E, K252S, G253N, V256E counted along it", "procedure,_shortened": "as §1"}, "PUM1 PUF domain R3-GFG": {"target": "PUM1 PUF domain R3-GFG (Homo sapiens, UniProt Q14671 828-1176, C935G;R936F;Q939G)", "sequence (Q14671 828-1176 C935G/R936F/Q939G)": "as the sequence (Q14671 828-1176 S1079K/N1080G/E1083V) above, with C108G, R109F, Q112G, K252S, G253N, V256E counted along it", "procedure,_shortened": "as §1"}, "PUM1 PUF domain R3-TWD": {"target": "PUM1 PUF domain R3-TWD (Homo sapiens, UniProt Q14671 828-1176, C935T;R936W;Q939D)", "sequence (Q14671 828-1176 C935T/R936W/Q939D)": "as the sequence (Q14671 828-1176 S1079K/N1080G/E1083V) above, with C108T, R109W, Q112D, K252S, G253N, V256E counted along it", "procedure,_shortened": "as §1"}, "PUM1 PUF domain R3-WWS": {"target": "PUM1 PUF domain R3-WWS (Homo sapiens, UniProt Q14671 828-1176, C935W;R936W;Q939S)", "sequence (Q14671 828-1176 C935W/R936W/Q939S)": "as the sequence (Q14671 828-1176 S1079K/N1080G/E1083V) above, with C108W, R109W, Q112S, K252S, G253N, V256E counted along it", "procedure,_shortened": "as §1"}, "PUM1 PUF domain R3-GRF": {"target": "PUM1 PUF domain R3-GRF (Homo sapiens, UniProt Q14671 828-1176, C935G;Q939F)", "sequence (Q14671 828-1176 C935G/Q939F)": "as the sequence (Q14671 828-1176 S1079K/N1080G/E1083V) above, with C108G, Q112F, K252S, G253N, V256E counted along it", "procedure,_shortened": "as §1"}, "PUM1 PUF domain R3-GPS": {"target": "PUM1 PUF domain R3-GPS (Homo sapiens, UniProt Q14671 828-1176, C935G;R936P;Q939S)", "sequence (Q14671 828-1176 C935G/R936P/Q939S)": "as the sequence (Q14671 828-1176 S1079K/N1080G/E1083V) above, with C108G, R109P, Q112S, K252S, G253N, V256E counted along it", "procedure,_shortened": "as §1"}, "PUM1 PUF domain R3-NPR": {"target": "PUM1 PUF domain R3-NPR (Homo sapiens, UniProt Q14671 828-1176, C935N;R936P;Q939R)", "sequence (Q14671 828-1176 C935N/R936P/Q939R)": "as the sequence (Q14671 828-1176 S1079K/N1080G/E1083V) above, with C108N, R109P, Q112R, K252S, G253N, V256E counted along it", "procedure,_shortened": "as §1"}, "PUM1 PUF domain R3-RSD": {"target": "PUM1 PUF domain R3-RSD (Homo sapiens, UniProt Q14671 828-1176, C935R;R936S;Q939D)", "sequence (Q14671 828-1176 C935R/R936S/Q939D)": "as the sequence (Q14671 828-1176 S1079K/N1080G/E1083V) above, with C108R, R109S, Q112D, K252S, G253N, V256E counted along it", "procedure,_shortened": "as §1"}},
  "data": [
    {"sequence": "GGCUAGAACUAGUGGAUCCCCCGGCGCCCGGCGGCUCGAGCCCGGGUAAGUUUAAAUAGUCUGCAUGCCGCCGGGCGCCAUGCCUGCAGGUCGACUCUAGAAAACAUG", "values": [
      {"measurement": "binding signal", "setting": "PUM1 PUF domain R7-KGV", "value": "3.27 log2 enrichment (interaction score)"}
    ]},
    {"sequence": "GGCUAGAACUAGUGGAUCCCCCGGCGCCCGGCGGCUCGAGCCCGGGUAAGGGUAAAUAGUCUGCAUGCCGCCGGGCGCCAUGCCUGCAGGUCGACUCUAGAAAACAUG", "values": [
      {"measurement": "binding signal", "setting": "PUM1 PUF domain R8-HHP", "value": "2.56 log2 enrichment (interaction score)"}
    ]},
    {"sequence": "GGCUAGAACUAGUGGAUCCCCCGGCGCCCGGCGGCUCGAGCCCGGGUAAGUGUGAAUAGUCUGCAUGCCGCCGGGCGCCAUGCCUGCAGGUCGACUCUAGAAAACAUG", "values": [
      {"measurement": "binding signal", "setting": "PUM1 PUF domain R5-RRN", "value": "1.8 log2 enrichment (interaction score)"},
      {"measurement": "binding signal", "setting": "PUM1 PUF domain R5-RFN", "value": "3.16 log2 enrichment (interaction score)"},
      {"measurement": "binding signal", "setting": "PUM1 PUF domain R5-GWY", "value": "2.71 log2 enrichment (interaction score)"}
    ]},
    {"sequence": "GGCUAGAACUAGUGGAUCCCCCGGCGCCCGGCGGCUCGAGCCCGGGUAAGUGUAAAUUGUCUGCAUGCCGCCGGGCGCCAUGCCUGCAGGUCGACUCUAGAAAACAUG", "values": [
      {"measurement": "binding signal", "setting": "PUM1 PUF domain R1-RKM", "value": "3.28 log2 enrichment (interaction score)"},
      {"measurement": "binding signal", "setting": "PUM1 PUF domain R1-NYV", "value": "3.91 log2 enrichment (interaction score)"}
    ]},
    {"sequence": "GGCUAGAACUAGUGGAUCCCCCGGCGCCCGGCGGCUCGAGCCCGGGUAAGUGUCAAUAGUCUGCAUGCCGCCGGGCGCCAUGCCUGCAGGUCGACUCUAGAAAACAUG", "values": [
      {"measurement": "binding signal", "setting": "PUM1 PUF domain R5-RRN", "value": "4.4 log2 enrichment (interaction score)"},
      {"measurement": "binding signal", "setting": "PUM1 PUF domain R5-ARR", "value": "4.7 log2 enrichment (interaction score)"}
    ]},
    {"sequence": "GGCUAGAACUAGUGGAUCCCCCGGCGCCCGGCGGCUCGAGCCCGGGUAAGUGUAUAUAGUCUGCAUGCCGCCGGGCGCCAUGCCUGCAGGUCGACUCUAGAAAACAUG", "values": [
      {"measurement": "binding signal", "setting": "PUM1 PUF domain R4-SMT", "value": "5.3 log2 enrichment (interaction score)"},
      {"measurement": "binding signal", "setting": "PUM1 PUF domain R4-EHT", "value": "2.46 log2 enrichment (interaction score)"}
    ]},
    {"sequence": "GGCUAGAACUAGUGGAUCCCCCGGCGCCCGGCGGCUCGAGCCCGGGUAAGUGUUAAUAGUCUGCAUGCCGCCGGGCGCCAUGCCUGCAGGUCGACUCUAGAAAACAUG", "values": [
      {"measurement": "binding signal", "setting": "PUM1 PUF domain R5-RRN", "value": "3.66 log2 enrichment (interaction score)"},
      {"measurement": "binding signal", "setting": "PUM1 PUF domain R5-RFN", "value": "3.08 log2 enrichment (interaction score)"}
    ]},
    {"sequence": "GGCUAGAACUAGUGGAUCCCCCGGCGCCCGGCGGCUCGAGCCCGGGUAAGCGUAAAUAGUCUGCAUGCCGCCGGGCGCCAUGCCUGCAGGUCGACUCUAGAAAACAUG", "values": [
      {"measurement": "binding signal", "setting": "PUM1 PUF domain R8-PFK", "value": "4.13 log2 enrichment (interaction score)"},
      {"measurement": "binding signal", "setting": "PUM1 PUF domain R8-WFR", "value": "4.73 log2 enrichment (interaction score)"}
    ]},
    {"sequence": "GGCUAGAACUAGUGGAUCCCCCGGCGCCCGGCGGCUCGAGCCCGGGUAAGUGUAAGUAGUCUGCAUGCCGCCGGGCGCCAUGCCUGCAGGUCGACUCUAGAAAACAUG", "values": [
      {"measurement": "binding signal", "setting": "PUM1 PUF domain R3-TCE", "value": "5.59 log2 enrichment (interaction score)"},
      {"measurement": "binding signal", "setting": "PUM1 PUF domain R3-GFG", "value": "1.23 log2 enrichment (interaction score)"},
      {"measurement": "binding signal", "setting": "PUM1 PUF domain R3-TWD", "value": "2.42 log2 enrichment (interaction score)"},
      {"measurement": "binding signal", "setting": "PUM1 PUF domain R3-WWS", "value": "5.24 log2 enrichment (interaction score)"}
    ]},
    {"sequence": "GGCUAGAACUAGUGGAUCCCCCGGCGCCCGGCGGCUCGAGCCCGGGUAAGUGUAAAUAGUCUGCAUGCCGCCGGGCGCCAUGCCUGCAGGUCGACUCUAGAAAACAUG", "values": [
      {"measurement": "binding signal", "setting": "PUM1 PUF domain R5-RRN", "value": "2.02 log2 enrichment (interaction score)"},
      {"measurement": "binding signal", "setting": "PUM1 PUF domain R3-GRF", "value": "4.89 log2 enrichment (interaction score)"},
      {"measurement": "binding signal", "setting": "PUM1 PUF domain R5-ARR", "value": "4.33 log2 enrichment (interaction score)"},
      {"measurement": "binding signal", "setting": "PUM1 PUF domain R3-GFG", "value": "3.47 log2 enrichment (interaction score)"},
      {"measurement": "binding signal", "setting": "PUM1 PUF domain R3-GPS", "value": "2.12 log2 enrichment (interaction score)"},
      {"measurement": "binding signal", "setting": "PUM1 PUF domain R4-SMT", "value": "1.34 log2 enrichment (interaction score)"},
      {"measurement": "binding signal", "setting": "PUM1 PUF domain R8-PFK", "value": "5.15 log2 enrichment (interaction score)"},
      {"measurement": "binding signal", "setting": "PUM1 PUF domain R3-WWS", "value": "2.73 log2 enrichment (interaction score)"},
      {"measurement": "binding signal", "setting": "PUM1 PUF domain R8-WFR", "value": "4.29 log2 enrichment (interaction score)"}
    ]},
    {"sequence": "GGCUAGAACUAGUGGAUCCCCCGGCGCCCGGCGGCUCGAGCCCGGGUAAGUGUAAUUAGUCUGCAUGCCGCCGGGCGCCAUGCCUGCAGGUCGACUCUAGAAAACAUG", "values": [
      {"measurement": "binding signal", "setting": "PUM1 PUF domain R3-GRF", "value": "0.84 log2 enrichment (interaction score)"},
      {"measurement": "binding signal", "setting": "PUM1 PUF domain R3-GPS", "value": "1.97 log2 enrichment (interaction score)"},
      {"measurement": "binding signal", "setting": "PUM1 PUF domain R3-NPR", "value": "2.25 log2 enrichment (interaction score)"},
      {"measurement": "binding signal", "setting": "PUM1 PUF domain R3-RSD", "value": "3.6 log2 enrichment (interaction score)"}
    ]}
  ]
}
